Measured values reported in PubChem BioAssay AID995 (National Center for Advancing Translational Sciences (NCATS), 2007).
Among all 72,000 compounds or so, about 710 (0.99%) were called active. Another 7% or so got no clear call; they are omitted. This excerpt belongs to a sample that is enriched for actives. Values without a mark were called inactive. Calls come from the whole dose curve; as a rule, active = well fitted inhibition curve with a large enough effect; inconclusive = small, poorly fitted or top-dose-only effect; inactive = no such curve, though single readings can be large or run the other way.
% is set by controls: 0 for no effect and ±100 for the full control effect; potency is the fitted concentration of half-maximal effect.

Experiment: qHTS Assay for Inhibitors of the ERK Signaling Pathway using a Homogeneous Screening Assay; note: nearly all actives have a fitted effect of over 55% in size
Details: HEK293-V1b, vasopressin-stimulated pERK AlphaScreen; series mostly up to 57.5 µM; activity, negative = inhibition: at the top concentration
Excerpt: qHTS Assay for Inhibitors of the ERK Signaling Pathway using a Homogeneous Screening Assay; note: nearly all actives have a fitted effect of over 55% in size
NIH Chemical Genomics Center [NCGC]
NIH Molecular Libraries Screening Centers Network [MLSCN]
Assay Submitter (PI): Dr. Wei Zheng, NCGC/NIH
The Ras/extracellular-signal-regulated kinase (ERK) mitogen activated protein (MAP) kinase signaling pathway (ERK1/2 cascade) plays is a key role in transmitting signals from the cell surface to the nucleus (Nishida and Gotoh 1993; Chang and Karin, 2001). The cascade is initiated by the small G-protein Ras, which recruits Raf […], where activation occurs. Alternatively, this pathway can be activated by elevating intracellular cAMP.
Activation of the ERK pathway is essential in increased cell division and cell survival. Sustained and constitutive activation of the ERK pathway, however, has been linked to uncontrolled cell proliferation, increased cell survival, and tumor progression. Thus, the ERK has been as an attractive target for cancer chemotherapy in the past few years (Sebolt-Leopold and Herrera, 2004). Given its physiological and pathological importance, assessment of ERK phosphorylation has been broadly performed in both basic research and drug discovery. Most assays for the measurement of ERK phosphorylation use the antibody-based detection methods, such as western blot and ELISA. These assays require multiple reagent additions with cell wash steps and are not suitable for high throughout screening.
The current cell-based ERK phosphorylation assay was performed using AlphaScreen platform. AlphaScreen is a two bead-based proximity-dependent chemical energy transfer luminescent assay platform. The assay reagents (ERK SureFire(TM) kit) were supplied from TGR BioSciences (Australia). In the presence of specific antibodies, phosphorylated ERK will bring "donor" and "acceptor" beads to a proximity range (<200 nm), and subsequently lead a chemical luminescent reaction upon exciting donor beads with 680 nm laser. To exclude the assay-related false positives, we used a biotinylated rabbit IgG to perform counter-screen. The biotinylated antibody mimics the phosphorylated ERK1/2 for bringing streptavidin coated beads and protein-A coated beads to a proximity range for the AlphaScreen detection.
NCGC Assay Protocol Summary:
HEK293 cells stably expressing type-1 vasopressin receptor (V1b) were maintained in DMEM medium (Invitrogen, Carlsbad, CA) at 37C under a humidified atmosphere containing 5% CO2 and 95% air. The medium contained 10% FBS, 2 mM L-glutamine, non-essential amino acid, pyruvate and 50 U/ml penicillin and 50 ug/ml streptomycin (Invitrogen). The aliquots of frozen cells were stored at -135C and used for the compound screening. All compounds were screened as titrations from 0.6 nM to 46 uM final concentration. Vasopressin was used to stimulate the ERK phosphorylation pathway. The ERK phosphorylation in cells was determined using an AlphaScreen assay kit provided by PerkinElmer. Data were normalized to the controls for basal activity (DMSO only) and 100% activation (25 nM vasopressin). AC50 values were determined from concentration-response data modeled with the standard Hill equation.
(1) Seed 4 ul/well of resuspended frozen HEK293 cells containing 2000 cells in white 1536-well plates for overnight with 1% FBS at 37C under a humidified atmosphere containing 5% CO2 and 95% air.
(2) Add 23 nL compounds in DMSO solution. The final titration was 0.6 nM to 46 uM.
(3) Incubate at 37C for 30 min.
(4) Dispense 0.5uL vasopressin (25 nM in final)
(5) Incubate at 37C for 5 min.
(6) Dispense 0.5uL of 1:2 diluted 5x lysis buffer.
(7) Incubate at 37C for 10 min.
(8) Dispense 1.5uL of mixture of activation buffer and reaction buffer with AlphaScreen beads (streptavidin donor beads and protein-A acceptor beads, 10 ng/well for each).
(9) Incubate at room temperature for 5 hr.
(10) Detect the assay plate in an EnVision plate reader (PerkinElmer) using the AlphaScreen detection mode.
[…]
In the case of `CN(C)CCc1c[nH]c2ccc(Cn3cncn3)cc12`, the “activity, negative = inhibition” value is reported as 20.1%.
In the case of `N#C/C(=C\c1ccc(O)c(O)c1)C(N)=O`, the “activity, negative = inhibition” value is reported as -23.1%.
For `CC(C)=CCC/C(C)=C/CO/N=C1/C[C@@H](O)[C@@H](O)[C@@H]2[C@@H]3C(=O)N(C(C)(C)C)C(=O)[C@H]3CC[C@H]12`, the “activity, negative = inhibition” value was 7.53% [at 11.5 µM].
With `CCCn1c(-c2ccc(F)cc2)nc2c(NCC3CCCN3CC)nc(C)nc21` (stereo unspecified) the “activity, negative = inhibition” value was -24.4%.
For `O=c1c(-c2ccc(F)cc2)nc2cnc(N3CCOCC3)nc2n1-c1ccccc1`, the “activity, negative = inhibition” value was -29%.
With `CCCOC(=O)C1=C(C)NC2=C(C(=O)C(C(=O)OC)C(C)C2)C1c1ccc(N(C)C)cc1` (stereo unspecified) the “activity, negative = inhibition” value was -12.3%.
In the case of `COc1ccc2[nH]cc(CCNc3nc(-c4cccc(NS(C)(=O)=O)c4)nc4ccccc34)c2c1`, the “activity, negative = inhibition” value is reported as -30.4%.
For `CCOC(=O)c1cnc(SCC(=O)NCc2ccco2)nc1N`, the Potency was 25.1 µM (active).
In the case of `Cc1c(O)cc(O)c2c(=O)c(-c3ccc(O)cc3)coc12`, the “activity, negative = inhibition” value is reported as 10.2%.
In the case of `C=C(C)C1CC=C(CO)CC1` (stereo unspecified), the “activity, negative = inhibition” value is reported as 22.5%.
With `C#CCCCCCCCCCCCCCCCC(=O)O` the “activity, negative = inhibition” value was 9.99%.
In the case of `CC(C)(O)CCC(O)[C@@](C)(O)C1CC[C@]2(O)C3=CC(=O)C4CC(O)C(O)C[C@]4(C)C3CC[C@]12C` (stereo partly specified), the “activity, negative = inhibition” value is reported as -0.972%.
With `Cc1ccc(-c2nn(CC(C)(C)C)c3ncnc(N)c23)cc1` the Potency was 7.94 µM (active).
In the case of `CCCN1[C@H](C(=O)OC)C[C@@]2(O)[C@@H](O)[C@@H](O)[C@@H](O)C[C@@H]12`, the “activity, negative = inhibition” value is reported as 26.9%.
For `CCN1CCCC1CNc1ncnc2c1[nH]c1ccc(F)cc12` (stereo unspecified), the “activity, negative = inhibition” value was -11.8%.
With `COC1[C@H](OC(N)=O)C(O)[C@H](Oc2ccc3c(O)c(NC(=O)c4ccc(O)c(CC=C(C)C)c4)c(=O)oc3c2C)OC1(C)C` (stereo partly specified) the “activity, negative = inhibition” value was 14.4%.
For `CC(=O)c1cccc(NC(=O)c2ccncc2)c1`, the “activity, negative = inhibition” value was 12.2%.
In the case of `COC(=O)C1C(=O)c2c([nH]c(C(=O)OCCSC)c2C)CC1C` (stereo unspecified), the “activity, negative = inhibition” value is reported as -19.7%.
For `COc1ccc(-c2nc3cnc(N(C)C)nc3n(Cc3cccs3)c2=O)cc1`, the “activity, negative = inhibition” value was 31%.
For `COC(=O)[C@@]1(Cc2ccc(F)cc2)[C@H]2c3cc(C(=O)N4CCCC4)n(Cc4ccc(OC(F)(F)F)cc4)c3C[C@H]2CN1C(=O)c1ccccc1`, the “activity, negative = inhibition” value was 4.38%.
In the case of `CC1(C)SC2C(NC(=O)COc3ccccc3)C(=O)N2C1C(=O)O` (stereo unspecified), the “activity, negative = inhibition” value is reported as 5.65%.
In the case of `O=C(CSc1n[nH]c(-c2cccnc2)n1)Nc1ccnc2ccccc12`, the Potency is reported as 20 µM (active).
With `Cc1nc2nc(SCC(=O)NCc3ccco3)nn2c(C)c1Cc1ccccc1` the “activity, negative = inhibition” value was 21.2%.
In the case of `C=CCOC(=O)C(C(C)=O)C(NC(=O)OC)c1ccccc1` (stereo unspecified), the activity, negative = inhibition is reported as 29.5% [at 11.5 µM].
With `CCCn1c(-c2ccc(F)cc2)nc2c(NC3CCN(Cc4ccccc4)C3)nc(C)nc21` (stereo unspecified) the “activity, negative = inhibition” value was -14.2%.
For `C[C@@H]1O[C@@H](OC[C@H]2O[C@@H](Oc3c(-c4cccc(O)c4O)oc4cc(O)cc(O)c4c3=O)[C@H](O)[C@@H](O)[C@@H]2O)[C@H](O)[C@H](O)[C@H]1O`, the “activity, negative = inhibition” value was -17.5%.
With `COc1ccc(OC)c(NC(=O)CSc2nc(N)c(-c3ccccc3)c(=O)[nH]2)c1` the “activity, negative = inhibition” value was -26.5%.
For `C/C(=C\C(=O)c1ccccc1)Nc1cccc(O)c1`, the Potency was 7.94 µM (active).
`S=c1c2[nH]cnc2ncn1CCSc1ncnc2nc[nH]c12` showed an activity, negative = inhibition of -0.588% [at 11.5 µM].
In the case of `O=C1c2ccccc2C(Nc2ccc3c(c2)OCCO3)N1Cc1ccco1` (stereo unspecified), the Potency is reported as 25.1 µM (active).
`Cc1cc(OCC(=O)O)c(Cl)cc1Cl` gave an activity, negative = inhibition of -16.5% [at 11.5 µM].
For `CN(CCOc1ccc(CC2SC(=O)NC2=O)cc1)c1ccccn1` (stereo unspecified), the “activity, negative = inhibition” value was 23.1%.
With `CC/C=C/C/C=C/C/C=C/CCCCCCCC(=O)OCC` the “activity, negative = inhibition” value was 26%.
For `CCC[C@@H]1C[C@@]1(CCC)[C@@H](NC(=O)c1ccccc1)c1ccc(C(=O)OC)cc1`, the “activity, negative = inhibition” value was 23.3%.
With `C[C@@H](N)[C@@H](C)Cc1ccccc1` the activity, negative = inhibition was -2.1% [at 11.5 µM].
For `O=C(CSc1nnc(-c2cccnc2)n1Cc1ccco1)c1ccc(Cl)c(Cl)c1`, the “activity, negative = inhibition” value was 10.5%.
For `Cn1c(=O)[nH]c(=O)c2c1nc(Br)n2CCCCSc1nc2ccccc2o1`, the Potency was 31.6 µM (active).
For `CO[C@H]1COC(=O)[C@@H](OCc2ccccc2)/C=C\[C@H](C)[C@@H](OC)COC(=O)[C@H](OCc2ccccc2)/C=C\[C@@H]1C`, the activity, negative = inhibition was 30% [at 11.5 µM].
With `N#CCC(=O)NC(=O)NCC1CC1` the “activity, negative = inhibition” value was 12.1%.
In the case of `COC(=O)[C@@]1(Cc2ccc(OC)cc2)[C@H]2c3cc(C(=O)N4CCCC4)n(Cc4ccc(C(F)(F)F)nc4)c3C[C@H]2CN1C(=O)c1ccccc1`, the “activity, negative = inhibition” value is reported as 2.03%.
With `N[C@H](C(=O)O)c1ccc(C(=O)O)c(O)c1` the “activity, negative = inhibition” value was -22.7%.
With `CN(C)/C=N/c1cc(=O)n(C)c(=O)n1CC1CC1` the “activity, negative = inhibition” value was 0.0595%.
In the case of `Cn1c(N)c(C(=O)COC(=O)c2cc(C(F)(F)F)nc3c(C(F)(F)F)cccc23)c(=O)n(C)c1=O`, the “activity, negative = inhibition” value is reported as -13.9%.
With `CC1CC[C@@]23CCC4(C)[C@@]5(C)CCC6C(C)(C)C(O)CC[C@@]6(C)C5C=C[C@@]4(OC2=O)C3C1C` (stereo partly specified) the “activity, negative = inhibition” value was 10.4%.
For `O=C(O)C1CCN(c2ncnc3ccc(-c4ccccc4C(F)(F)F)cc23)CC1`, the “activity, negative = inhibition” value was -10.5%.
For `CC1(C)OC2CC(=O)OC[C@@]23C1CC(=O)[C@]1(C)C3CC[C@@]2(C)C(c3ccoc3)OC(=O)C3O[C@@]321` (stereo partly specified), the “activity, negative = inhibition” value was 5.86%.
